Assay in all cases: DAPPL (digital affinity profiling via proximity ligation, sequencing); 10 mM Tris-HCl pH 7.5, 50 mM NaCl, 1 mM DTT, 4% glycerol, room temperature, 30 min; GST-TFs on glutathione beads, 16-mer random dsDNA library, 0.1% formaldehyde crosslink after washing; high values mean tight binding
Details in all cases: protein: recombinant; tags: N-terminal GST; dsDNA, one strand shown

The target of one assay is T1, FLI1 (Homo sapiens, UniProt Q01543 1-452).
T1 sequence: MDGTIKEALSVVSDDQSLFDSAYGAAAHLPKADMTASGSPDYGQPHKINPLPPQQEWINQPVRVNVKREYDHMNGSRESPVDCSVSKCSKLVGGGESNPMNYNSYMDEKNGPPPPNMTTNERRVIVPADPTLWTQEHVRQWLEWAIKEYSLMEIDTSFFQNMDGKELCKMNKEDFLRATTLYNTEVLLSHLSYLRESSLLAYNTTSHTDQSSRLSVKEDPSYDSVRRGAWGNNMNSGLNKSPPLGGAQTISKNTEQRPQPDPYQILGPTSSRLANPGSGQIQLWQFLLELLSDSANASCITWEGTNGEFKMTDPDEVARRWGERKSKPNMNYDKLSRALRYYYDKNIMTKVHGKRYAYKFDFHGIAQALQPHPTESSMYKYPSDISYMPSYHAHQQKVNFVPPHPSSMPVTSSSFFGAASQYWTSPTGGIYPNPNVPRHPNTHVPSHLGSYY
The gist of the method: (§1)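 Binding signal is given per hexamer as its read frequency for a factor divided by its frequency in the tag-only sample. GST-fused human transcription factors were expressed in yeast, captured on glutathione beads, barcoded with DNA and pooled with that sample, then incubated with 200 nmole of a 16-mer random double-stranded DNA library in Tris/NaCl/DTT/glycerol buffer for 30 min at room temperature. The pools were then washed, crosslinked, proximity-ligated, amplified by PCR and sequenced on an Illumina NextSeq500.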

Another assay addresses T2, ELK1 (Homo sapiens, UniProt P19419 1-428).
T2 sequence: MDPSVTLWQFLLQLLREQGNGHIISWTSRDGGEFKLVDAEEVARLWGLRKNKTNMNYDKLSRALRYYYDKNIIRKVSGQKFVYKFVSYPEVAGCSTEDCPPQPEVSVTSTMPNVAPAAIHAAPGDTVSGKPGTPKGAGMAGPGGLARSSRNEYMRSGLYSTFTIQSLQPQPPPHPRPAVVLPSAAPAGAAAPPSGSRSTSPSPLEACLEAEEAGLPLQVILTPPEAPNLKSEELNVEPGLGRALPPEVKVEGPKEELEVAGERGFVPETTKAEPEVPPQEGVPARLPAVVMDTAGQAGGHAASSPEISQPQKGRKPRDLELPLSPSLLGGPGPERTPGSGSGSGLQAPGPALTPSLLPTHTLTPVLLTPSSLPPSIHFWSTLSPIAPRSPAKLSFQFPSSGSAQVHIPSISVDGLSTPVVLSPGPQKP
The gist of the method:
as §1

Another assay has as its target T3, GABPA (Homo sapiens, UniProt Q06546 1-454).
T3 sequence: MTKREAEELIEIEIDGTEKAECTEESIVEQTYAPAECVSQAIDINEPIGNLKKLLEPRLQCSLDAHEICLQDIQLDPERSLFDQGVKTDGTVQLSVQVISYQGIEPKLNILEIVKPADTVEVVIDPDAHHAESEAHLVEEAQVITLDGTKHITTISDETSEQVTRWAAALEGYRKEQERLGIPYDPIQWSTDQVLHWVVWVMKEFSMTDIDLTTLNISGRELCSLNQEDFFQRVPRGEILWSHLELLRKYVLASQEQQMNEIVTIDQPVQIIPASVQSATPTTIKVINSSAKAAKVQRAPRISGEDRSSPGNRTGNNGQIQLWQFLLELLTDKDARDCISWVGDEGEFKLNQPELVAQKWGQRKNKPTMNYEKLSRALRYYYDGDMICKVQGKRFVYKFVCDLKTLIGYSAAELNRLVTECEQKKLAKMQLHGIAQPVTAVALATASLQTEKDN
An outline of the steps: as §1

Another assay concerns the target T4, ERG (Homo sapiens, UniProt P11308 1-479).
T4 sequence: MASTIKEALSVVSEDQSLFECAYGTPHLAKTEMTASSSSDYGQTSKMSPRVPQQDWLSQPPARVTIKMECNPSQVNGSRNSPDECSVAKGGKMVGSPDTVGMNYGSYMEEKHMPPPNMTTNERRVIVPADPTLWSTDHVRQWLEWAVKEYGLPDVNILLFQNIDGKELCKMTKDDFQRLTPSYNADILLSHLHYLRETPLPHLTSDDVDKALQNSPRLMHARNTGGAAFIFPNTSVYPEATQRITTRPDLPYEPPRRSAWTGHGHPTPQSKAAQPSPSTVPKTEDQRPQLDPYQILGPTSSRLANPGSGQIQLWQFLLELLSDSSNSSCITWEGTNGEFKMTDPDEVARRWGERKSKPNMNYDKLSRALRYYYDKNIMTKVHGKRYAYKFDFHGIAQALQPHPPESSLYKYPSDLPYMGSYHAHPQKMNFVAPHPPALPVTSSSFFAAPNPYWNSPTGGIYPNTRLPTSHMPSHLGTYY
An outline of the steps:
as §1

A further assay has as its target ELF1 (Homo sapiens, UniProt P32519 1-619). The gist of the method:
as §1

A further assay has as its target T5, EHF (Homo sapiens, UniProt Q9NZC4 1-300).
T5 sequence: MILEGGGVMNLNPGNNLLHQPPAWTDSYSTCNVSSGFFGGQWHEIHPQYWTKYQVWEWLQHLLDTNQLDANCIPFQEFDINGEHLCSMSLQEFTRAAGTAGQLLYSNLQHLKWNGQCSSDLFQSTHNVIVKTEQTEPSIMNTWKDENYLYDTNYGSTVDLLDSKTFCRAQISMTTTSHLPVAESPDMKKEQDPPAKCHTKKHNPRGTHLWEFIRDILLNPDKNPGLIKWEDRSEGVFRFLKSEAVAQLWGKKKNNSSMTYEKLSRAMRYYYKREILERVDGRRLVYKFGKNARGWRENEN
The gist of the method: as §1

The next assay deals with SPI1 (Homo sapiens, UniProt P17947 1-270). The gist of the method: as §1
A further assay has as its target SPIB (Homo sapiens, UniProt Q01892 1-262). An outline of the steps: as §1
Another assay addresses T6, ELK3 (Homo sapiens, UniProt P41970 1-407).
T6 sequence: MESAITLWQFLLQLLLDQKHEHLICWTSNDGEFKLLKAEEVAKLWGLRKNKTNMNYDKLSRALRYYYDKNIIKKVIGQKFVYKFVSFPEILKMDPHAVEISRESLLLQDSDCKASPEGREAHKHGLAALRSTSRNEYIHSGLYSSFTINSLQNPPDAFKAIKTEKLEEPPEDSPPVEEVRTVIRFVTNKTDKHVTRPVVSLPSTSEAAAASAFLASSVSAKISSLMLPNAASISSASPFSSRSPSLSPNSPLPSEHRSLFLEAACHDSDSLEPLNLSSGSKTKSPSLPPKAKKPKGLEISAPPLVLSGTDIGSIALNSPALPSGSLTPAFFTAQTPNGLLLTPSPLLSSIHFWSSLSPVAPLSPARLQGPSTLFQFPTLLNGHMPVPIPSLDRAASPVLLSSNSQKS
An outline of the steps: as §1

Sequence of ELF1 (P32519 whole entry): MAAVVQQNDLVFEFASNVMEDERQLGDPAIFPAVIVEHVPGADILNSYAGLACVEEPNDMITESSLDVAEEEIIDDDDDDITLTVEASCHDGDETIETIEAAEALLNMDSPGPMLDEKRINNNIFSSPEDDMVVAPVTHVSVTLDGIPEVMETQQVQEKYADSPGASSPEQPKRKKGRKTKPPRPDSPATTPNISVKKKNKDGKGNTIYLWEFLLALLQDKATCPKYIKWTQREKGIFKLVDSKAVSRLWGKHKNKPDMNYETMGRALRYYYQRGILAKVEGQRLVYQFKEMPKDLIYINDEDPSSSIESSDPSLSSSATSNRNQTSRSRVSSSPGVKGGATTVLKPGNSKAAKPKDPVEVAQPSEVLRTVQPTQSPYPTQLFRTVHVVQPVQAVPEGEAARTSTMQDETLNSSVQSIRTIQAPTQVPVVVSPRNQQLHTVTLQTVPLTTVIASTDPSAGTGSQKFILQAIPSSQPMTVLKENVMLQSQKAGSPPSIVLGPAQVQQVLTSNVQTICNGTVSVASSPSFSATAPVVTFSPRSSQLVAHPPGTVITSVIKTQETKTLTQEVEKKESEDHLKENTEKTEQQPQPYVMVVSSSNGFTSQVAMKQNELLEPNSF
Sequence of SPIB (Q01892 whole entry): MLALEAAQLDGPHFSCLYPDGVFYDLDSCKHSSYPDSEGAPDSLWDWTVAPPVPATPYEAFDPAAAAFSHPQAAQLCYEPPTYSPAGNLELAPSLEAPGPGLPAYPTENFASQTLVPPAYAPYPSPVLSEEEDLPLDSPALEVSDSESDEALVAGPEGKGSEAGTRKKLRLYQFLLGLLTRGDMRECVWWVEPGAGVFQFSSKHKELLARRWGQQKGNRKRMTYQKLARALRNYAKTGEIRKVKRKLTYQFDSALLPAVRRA

In the case of TTCAAT, the binding signal with FLI1 was 1.33 fold enrichment (6-mer frequency, TF over GST control); with ELK1, 1.42 fold enrichment (6-mer frequency, TF over GST control); with GABPA, 1.42 fold enrichment (6-mer frequency, TF over GST control); with ERG it was 1.41 fold enrichment (6-mer frequency, TF over GST control); in the assay with ELF1, 1.37 fold enrichment (6-mer frequency, TF over GST control); in the assay with EHF it was 1.34 fold enrichment (6-mer frequency, TF over GST control). Moreover, the binding signal with SPI1 is 1.38 fold enrichment (6-mer frequency, TF over GST control); with SPIB, 1.36 fold enrichment (6-mer frequency, TF over GST control); in the assay with ELK3 it was 1.26 fold enrichment (6-mer frequency, TF over GST control).
For TTTGCC, the binding signal was 1.42 fold enrichment (6-mer frequency, TF over GST control) with FLI1; 1.26 fold enrichment (6-mer frequency, TF over GST control) in the assay with ELK1; 1.2 fold enrichment (6-mer frequency, TF over GST control) in the assay with GABPA; 1.26 fold enrichment (6-mer frequency, TF over GST control) with ERG; 1.23 fold enrichment (6-mer frequency, TF over GST control) in the assay with ELF1; 1.22 fold enrichment (6-mer frequency, TF over GST control) with EHF. Also, the binding signal with SPI1 was 1.23 fold enrichment (6-mer frequency, TF over GST control); with SPIB, 1.31 fold enrichment (6-mer frequency, TF over GST control); with ELK3, 1.21 fold enrichment (6-mer frequency, TF over GST control).
As for TAGCTA, the binding signal is 1.22 fold enrichment (6-mer frequency, TF over GST control) with FLI1; 1.24 fold enrichment (6-mer frequency, TF over GST control) with ELK1; 1.21 fold enrichment (6-mer frequency, TF over GST control) with GABPA; 1.22 fold enrichment (6-mer frequency, TF over GST control) with ERG; 1.25 fold enrichment (6-mer frequency, TF over GST control) with ELF1; 1.22 fold enrichment (6-mer frequency, TF over GST control) with EHF. The binding signal with SPI1 is 1.2 fold enrichment (6-mer frequency, TF over GST control); in the assay with SPIB, 1.22 fold enrichment (6-mer frequency, TF over GST control); with ELK3, 1.29 fold enrichment (6-mer frequency, TF over GST control).
In the case of CTTCCA, the binding signal with FLI1 is 1.5 fold enrichment (6-mer frequency, TF over GST control); in the assay with ELK1 it was 1.42 fold enrichment (6-mer frequency, TF over GST control); with GABPA, 1.34 fold enrichment (6-mer frequency, TF over GST control); with ERG, 1.47 fold enrichment (6-mer frequency, TF over GST control); with ELF1, 1.39 fold enrichment (6-mer frequency, TF over GST control); with EHF, 1.53 fold enrichment (6-mer frequency, TF over GST control). Besides, the binding signal with SPI1 was 1.44 fold enrichment (6-mer frequency, TF over GST control); with SPIB, 1.51 fold enrichment (6-mer frequency, TF over GST control); with ELK3 it was 1.58 fold enrichment (6-mer frequency, TF over GST control).
As for TATGAC, the binding signal was 1.31 fold enrichment (6-mer frequency, TF over GST control) in the assay with FLI1; 1.34 fold enrichment (6-mer frequency, TF over GST control) in the assay with ELK1; 1.37 fold enrichment (6-mer frequency, TF over GST control) with GABPA; 1.31 fold enrichment (6-mer frequency, TF over GST control) with ERG; 1.34 fold enrichment (6-mer frequency, TF over GST control) with ELF1; 1.23 fold enrichment (6-mer frequency, TF over GST control) with EHF. The binding signal is 1.27 fold enrichment (6-mer frequency, TF over GST control) with SPI1; 1.4 fold enrichment (6-mer frequency, TF over GST control) with SPIB; 1.32 fold enrichment (6-mer frequency, TF over GST control) with ELK3.
On to CTCCCC, for which the binding signal with FLI1 was 1.44 fold enrichment (6-mer frequency, TF over GST control); with ELK1 it was 1.31 fold enrichment (6-mer frequency, TF over GST control); with GABPA, 1.41 fold enrichment (6-mer frequency, TF over GST control); in the assay with ERG, 1.45 fold enrichment (6-mer frequency, TF over GST control); with ELF1, 1.45 fold enrichment (6-mer frequency, TF over GST control); with EHF, 1.56 fold enrichment (6-mer frequency, TF over GST control). The binding signal with SPI1 was 1.3 fold enrichment (6-mer frequency, TF over GST control); with SPIB, 1.38 fold enrichment (6-mer frequency, TF over GST control); with ELK3, 1.4 fold enrichment (6-mer frequency, TF over GST control).
TTTGAC: the binding signal with FLI1 is 1.57 fold enrichment (6-mer frequency, TF over GST control); with ELK1, 1.59 fold enrichment (6-mer frequency, TF over GST control); with GABPA, 1.55 fold enrichment (6-mer frequency, TF over GST control); in the assay with ERG, 1.45 fold enrichment (6-mer frequency, TF over GST control); with ELF1, 1.4 fold enrichment (6-mer frequency, TF over GST control); with EHF it was 1.35 fold enrichment (6-mer frequency, TF over GST control). Besides, the binding signal is 1.34 fold enrichment (6-mer frequency, TF over GST control) with SPI1; 1.35 fold enrichment (6-mer frequency, TF over GST control) with SPIB; 1.34 fold enrichment (6-mer frequency, TF over GST control) with ELK3.
As to ATTTGG, the binding signal with FLI1 was 1.44 fold enrichment (6-mer frequency, TF over GST control); in the assay with ELK1, 1.33 fold enrichment (6-mer frequency, TF over GST control); with GABPA it was 1.39 fold enrichment (6-mer frequency, TF over GST control); with ERG, 1.36 fold enrichment (6-mer frequency, TF over GST control); in the assay with ELF1, 1.36 fold enrichment (6-mer frequency, TF over GST control); in the assay with EHF, 1.35 fold enrichment (6-mer frequency, TF over GST control). The binding signal in the assay with SPI1 was 1.38 fold enrichment (6-mer frequency, TF over GST control); with SPIB, 1.32 fold enrichment (6-mer frequency, TF over GST control); with ELK3, 1.33 fold enrichment (6-mer frequency, TF over GST control).

(Values after paper PMC7862700, “An all-to-all approach to the identification of sequence-specific readers for epigenetic DNA modifications on cytosine”.)
